# Legend:
# [1] = target: T1, Ephrin type-B receptor 1 (Homo sapiens) (UniProt P54762); settings: at 10 µM
# T1 sequence (whole entry): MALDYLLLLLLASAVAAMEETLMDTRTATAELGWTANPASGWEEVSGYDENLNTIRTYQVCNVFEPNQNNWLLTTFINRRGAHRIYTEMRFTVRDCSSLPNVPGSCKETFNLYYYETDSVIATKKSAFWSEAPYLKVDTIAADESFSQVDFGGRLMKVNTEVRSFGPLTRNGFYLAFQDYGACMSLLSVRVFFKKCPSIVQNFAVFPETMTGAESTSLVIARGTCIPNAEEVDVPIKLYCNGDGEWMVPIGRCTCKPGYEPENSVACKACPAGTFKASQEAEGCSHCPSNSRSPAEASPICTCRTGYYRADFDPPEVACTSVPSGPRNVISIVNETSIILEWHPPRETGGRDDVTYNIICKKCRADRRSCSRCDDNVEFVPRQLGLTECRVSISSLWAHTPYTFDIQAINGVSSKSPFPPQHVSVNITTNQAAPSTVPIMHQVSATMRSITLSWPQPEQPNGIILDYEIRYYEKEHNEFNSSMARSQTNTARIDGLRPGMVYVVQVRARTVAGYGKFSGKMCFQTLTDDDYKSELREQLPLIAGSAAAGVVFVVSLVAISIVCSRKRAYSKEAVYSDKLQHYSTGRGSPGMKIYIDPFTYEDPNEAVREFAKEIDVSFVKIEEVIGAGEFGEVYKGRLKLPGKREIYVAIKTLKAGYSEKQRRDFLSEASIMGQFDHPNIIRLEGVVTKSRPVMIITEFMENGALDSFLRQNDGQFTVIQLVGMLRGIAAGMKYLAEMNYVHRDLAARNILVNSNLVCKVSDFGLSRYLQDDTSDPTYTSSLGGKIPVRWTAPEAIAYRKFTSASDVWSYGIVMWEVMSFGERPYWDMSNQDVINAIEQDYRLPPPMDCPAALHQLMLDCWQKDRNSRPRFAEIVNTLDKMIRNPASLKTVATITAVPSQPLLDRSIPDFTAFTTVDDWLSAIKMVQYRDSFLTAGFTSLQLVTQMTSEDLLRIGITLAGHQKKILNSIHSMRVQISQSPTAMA
# [2] = target: T2, Ephrin type-B receptor 2 (Homo sapiens) (UniProt P29323); settings: at 1 µM
# T2 sequence (whole entry): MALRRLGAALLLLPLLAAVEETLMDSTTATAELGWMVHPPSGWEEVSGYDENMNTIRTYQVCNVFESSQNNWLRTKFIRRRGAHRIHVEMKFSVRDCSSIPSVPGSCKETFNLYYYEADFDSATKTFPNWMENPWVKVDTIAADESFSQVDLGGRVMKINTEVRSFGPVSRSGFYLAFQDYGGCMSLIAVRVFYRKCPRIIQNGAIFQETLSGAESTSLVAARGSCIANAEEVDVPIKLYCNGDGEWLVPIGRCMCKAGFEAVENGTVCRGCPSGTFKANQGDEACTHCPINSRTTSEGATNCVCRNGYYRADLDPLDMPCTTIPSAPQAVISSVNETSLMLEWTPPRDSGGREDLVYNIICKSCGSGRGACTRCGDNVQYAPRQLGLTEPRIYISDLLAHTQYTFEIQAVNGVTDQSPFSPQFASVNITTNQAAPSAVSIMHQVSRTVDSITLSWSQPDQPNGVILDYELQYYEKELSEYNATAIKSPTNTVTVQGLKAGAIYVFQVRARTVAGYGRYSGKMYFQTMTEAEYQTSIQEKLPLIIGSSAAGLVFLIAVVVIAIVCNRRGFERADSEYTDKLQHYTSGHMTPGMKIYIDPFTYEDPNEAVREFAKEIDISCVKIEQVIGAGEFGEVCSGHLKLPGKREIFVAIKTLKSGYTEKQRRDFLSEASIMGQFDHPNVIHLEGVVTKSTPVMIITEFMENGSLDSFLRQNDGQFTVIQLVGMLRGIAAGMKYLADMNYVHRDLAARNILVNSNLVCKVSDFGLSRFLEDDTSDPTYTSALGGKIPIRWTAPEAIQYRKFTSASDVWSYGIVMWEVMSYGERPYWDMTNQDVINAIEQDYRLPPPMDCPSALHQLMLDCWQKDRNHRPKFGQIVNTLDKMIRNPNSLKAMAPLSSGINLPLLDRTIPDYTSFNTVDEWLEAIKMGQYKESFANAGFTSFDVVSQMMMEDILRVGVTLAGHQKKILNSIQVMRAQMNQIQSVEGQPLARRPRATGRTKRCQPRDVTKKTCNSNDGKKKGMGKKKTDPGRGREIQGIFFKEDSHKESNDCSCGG
# [3] = target: T2, Ephrin type-B receptor 2 (Homo sapiens); settings: at 10 µM
# [4] = target: T3, Ephrin type-B receptor 3 (Homo sapiens) (UniProt P54753); settings: at 1 µM
# T3 sequence (whole entry): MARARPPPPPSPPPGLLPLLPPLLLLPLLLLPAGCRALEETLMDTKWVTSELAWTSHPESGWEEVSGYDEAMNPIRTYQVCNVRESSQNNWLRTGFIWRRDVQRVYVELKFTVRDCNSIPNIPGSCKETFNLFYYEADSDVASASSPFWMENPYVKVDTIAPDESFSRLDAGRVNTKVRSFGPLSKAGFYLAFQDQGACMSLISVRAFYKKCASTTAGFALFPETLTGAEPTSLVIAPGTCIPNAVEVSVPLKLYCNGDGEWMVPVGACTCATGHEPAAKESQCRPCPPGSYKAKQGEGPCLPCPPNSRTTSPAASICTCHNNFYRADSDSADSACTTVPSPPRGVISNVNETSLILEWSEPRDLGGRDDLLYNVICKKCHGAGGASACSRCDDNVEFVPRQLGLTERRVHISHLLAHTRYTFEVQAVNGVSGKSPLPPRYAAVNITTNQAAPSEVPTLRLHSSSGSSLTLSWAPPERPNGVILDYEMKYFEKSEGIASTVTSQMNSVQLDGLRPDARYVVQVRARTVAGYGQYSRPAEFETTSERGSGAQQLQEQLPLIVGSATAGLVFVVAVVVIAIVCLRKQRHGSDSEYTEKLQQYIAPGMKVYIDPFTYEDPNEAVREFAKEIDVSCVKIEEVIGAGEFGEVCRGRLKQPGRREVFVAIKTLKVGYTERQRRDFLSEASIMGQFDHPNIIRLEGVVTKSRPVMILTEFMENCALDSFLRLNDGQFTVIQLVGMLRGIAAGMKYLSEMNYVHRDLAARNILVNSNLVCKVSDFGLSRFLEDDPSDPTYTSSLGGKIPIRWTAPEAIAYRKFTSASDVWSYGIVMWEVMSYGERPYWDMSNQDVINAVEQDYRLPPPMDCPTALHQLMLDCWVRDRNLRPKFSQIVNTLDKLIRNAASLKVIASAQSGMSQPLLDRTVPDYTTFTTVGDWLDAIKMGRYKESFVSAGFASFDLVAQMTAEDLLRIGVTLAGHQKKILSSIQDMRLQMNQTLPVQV
# [5] = target: T3, Ephrin type-B receptor 3 (Homo sapiens); settings: at 10 µM
# [6] = target: T4, Ephrin type-B receptor 4 (Homo sapiens) (UniProt P54760); settings: at 1 µM
# T4 sequence (whole entry): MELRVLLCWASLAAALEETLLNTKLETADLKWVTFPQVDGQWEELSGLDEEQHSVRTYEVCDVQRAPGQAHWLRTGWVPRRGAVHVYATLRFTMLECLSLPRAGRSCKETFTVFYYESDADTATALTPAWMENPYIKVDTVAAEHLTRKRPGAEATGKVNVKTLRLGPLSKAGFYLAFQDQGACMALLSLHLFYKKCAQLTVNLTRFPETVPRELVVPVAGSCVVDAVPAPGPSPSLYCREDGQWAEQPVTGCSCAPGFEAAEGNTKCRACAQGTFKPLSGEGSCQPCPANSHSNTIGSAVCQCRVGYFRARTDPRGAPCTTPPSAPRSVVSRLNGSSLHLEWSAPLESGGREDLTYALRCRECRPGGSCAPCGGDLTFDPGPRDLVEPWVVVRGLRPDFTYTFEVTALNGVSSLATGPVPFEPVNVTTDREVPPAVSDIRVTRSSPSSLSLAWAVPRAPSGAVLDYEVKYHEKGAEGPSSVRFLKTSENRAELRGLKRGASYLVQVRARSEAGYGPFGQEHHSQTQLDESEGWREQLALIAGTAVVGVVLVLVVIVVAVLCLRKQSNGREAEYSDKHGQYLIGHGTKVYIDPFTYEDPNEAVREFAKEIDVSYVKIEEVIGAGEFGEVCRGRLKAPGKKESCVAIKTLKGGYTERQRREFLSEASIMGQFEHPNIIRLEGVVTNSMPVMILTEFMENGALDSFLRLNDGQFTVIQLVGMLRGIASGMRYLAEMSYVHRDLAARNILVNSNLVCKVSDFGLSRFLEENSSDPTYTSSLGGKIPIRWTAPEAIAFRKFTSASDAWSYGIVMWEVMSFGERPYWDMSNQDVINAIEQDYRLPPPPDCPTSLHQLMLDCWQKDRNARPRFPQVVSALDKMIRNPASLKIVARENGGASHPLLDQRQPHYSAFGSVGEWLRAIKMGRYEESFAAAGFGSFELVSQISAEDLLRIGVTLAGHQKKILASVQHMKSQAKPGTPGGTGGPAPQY
# [7] = target: T4, Ephrin type-B receptor 4 (Homo sapiens); settings: at 10 µM
# [8] = target: Receptor tyrosine-protein kinase erbB-4 (Homo sapiens) (UniProt Q15303); settings: at 1 µM
# Receptor tyrosine-protein kinase erbB-4 (Homo sapiens), sequence (Q15303 whole entry): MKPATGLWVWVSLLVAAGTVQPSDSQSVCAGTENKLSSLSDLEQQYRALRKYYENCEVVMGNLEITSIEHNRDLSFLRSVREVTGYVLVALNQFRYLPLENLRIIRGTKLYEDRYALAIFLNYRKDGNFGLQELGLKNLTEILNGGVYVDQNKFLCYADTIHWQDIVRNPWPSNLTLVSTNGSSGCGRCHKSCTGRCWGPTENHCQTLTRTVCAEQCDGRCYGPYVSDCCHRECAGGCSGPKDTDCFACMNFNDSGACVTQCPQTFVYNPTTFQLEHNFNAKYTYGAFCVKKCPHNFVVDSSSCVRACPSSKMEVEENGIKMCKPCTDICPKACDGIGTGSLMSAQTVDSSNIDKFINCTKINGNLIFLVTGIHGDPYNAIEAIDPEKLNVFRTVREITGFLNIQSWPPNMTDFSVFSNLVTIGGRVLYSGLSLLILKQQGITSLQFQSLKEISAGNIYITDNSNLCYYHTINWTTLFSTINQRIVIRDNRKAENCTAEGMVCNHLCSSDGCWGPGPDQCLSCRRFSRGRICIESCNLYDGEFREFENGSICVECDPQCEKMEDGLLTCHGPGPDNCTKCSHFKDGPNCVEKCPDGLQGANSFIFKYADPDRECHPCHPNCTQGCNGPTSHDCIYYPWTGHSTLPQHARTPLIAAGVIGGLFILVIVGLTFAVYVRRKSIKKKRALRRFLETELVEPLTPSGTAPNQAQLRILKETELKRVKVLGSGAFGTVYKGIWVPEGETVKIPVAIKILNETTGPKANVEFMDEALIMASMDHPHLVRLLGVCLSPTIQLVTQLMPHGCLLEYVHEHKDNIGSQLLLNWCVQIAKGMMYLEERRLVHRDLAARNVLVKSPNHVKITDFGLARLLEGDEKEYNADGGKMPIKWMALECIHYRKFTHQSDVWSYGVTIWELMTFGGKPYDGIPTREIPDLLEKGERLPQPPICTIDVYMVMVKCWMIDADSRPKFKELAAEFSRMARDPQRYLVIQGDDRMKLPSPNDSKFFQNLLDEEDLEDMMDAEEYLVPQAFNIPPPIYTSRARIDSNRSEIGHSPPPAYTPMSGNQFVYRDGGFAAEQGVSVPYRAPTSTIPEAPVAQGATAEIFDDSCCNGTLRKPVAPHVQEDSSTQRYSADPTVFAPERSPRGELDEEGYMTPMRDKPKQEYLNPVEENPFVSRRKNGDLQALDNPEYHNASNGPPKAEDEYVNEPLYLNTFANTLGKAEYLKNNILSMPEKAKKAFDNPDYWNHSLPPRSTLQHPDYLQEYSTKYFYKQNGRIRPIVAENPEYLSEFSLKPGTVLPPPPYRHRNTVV
# [9] = target: Receptor tyrosine-protein kinase erbB-4 (Homo sapiens) (UniProt Q15303); settings: at 10 µM
# [10] = target: Focal adhesion kinase 1 (Homo sapiens) (UniProt Q05397); settings: at 1 µM
# Focal adhesion kinase 1 (Homo sapiens), sequence (Q05397 2-1052 limits assumed): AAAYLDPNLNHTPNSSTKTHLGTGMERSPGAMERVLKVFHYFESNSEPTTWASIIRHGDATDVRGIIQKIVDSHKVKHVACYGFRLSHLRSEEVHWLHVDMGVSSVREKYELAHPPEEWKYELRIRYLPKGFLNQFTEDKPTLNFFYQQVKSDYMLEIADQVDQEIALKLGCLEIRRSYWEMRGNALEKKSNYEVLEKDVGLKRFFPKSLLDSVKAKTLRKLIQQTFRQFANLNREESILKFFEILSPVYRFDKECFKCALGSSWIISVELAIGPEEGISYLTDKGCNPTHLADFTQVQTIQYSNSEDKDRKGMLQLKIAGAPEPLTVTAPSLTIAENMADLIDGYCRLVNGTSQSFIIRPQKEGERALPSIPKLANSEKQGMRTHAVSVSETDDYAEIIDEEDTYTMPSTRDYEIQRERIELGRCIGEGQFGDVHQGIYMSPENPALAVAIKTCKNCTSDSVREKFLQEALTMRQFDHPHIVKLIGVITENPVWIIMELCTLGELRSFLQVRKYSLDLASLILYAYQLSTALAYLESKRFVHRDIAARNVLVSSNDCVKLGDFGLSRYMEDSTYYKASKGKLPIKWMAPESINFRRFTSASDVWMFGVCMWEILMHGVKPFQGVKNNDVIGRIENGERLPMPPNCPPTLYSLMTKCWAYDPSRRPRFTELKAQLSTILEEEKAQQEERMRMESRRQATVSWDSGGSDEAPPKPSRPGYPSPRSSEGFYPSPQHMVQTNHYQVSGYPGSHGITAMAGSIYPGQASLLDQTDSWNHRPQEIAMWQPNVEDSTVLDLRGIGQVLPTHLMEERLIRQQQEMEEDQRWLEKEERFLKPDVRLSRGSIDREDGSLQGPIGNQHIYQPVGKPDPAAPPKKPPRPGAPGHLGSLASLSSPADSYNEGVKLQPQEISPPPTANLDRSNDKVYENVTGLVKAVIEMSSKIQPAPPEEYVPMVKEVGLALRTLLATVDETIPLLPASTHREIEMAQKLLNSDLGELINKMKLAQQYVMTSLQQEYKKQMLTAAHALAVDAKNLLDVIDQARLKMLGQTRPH
smiles,measurement,setting,value
O=C(Nc1cccc(Nc2cc(Nc3cccc(C(F)(F)F)c3)ncn2)c1)C1CC1,residual activity,[1],69%
same,residual activity,[2],101%
same,residual activity,[3],99%
same,residual activity,[4],90% (inactive)
same,residual activity,[5],100%
same,residual activity,[6],97%
same,residual activity,[7],82%
same,residual activity,[8],71%
same,residual activity,[9],88%
same,residual activity,[10],130%
